# Source: PubChem BioAssay AID504834 (National Center for Advancing Translational Sciences (NCATS), 2011)
# Where “and” joins values, the source holds several entries; their conditions need not be identical. Identical values can stand only once. Among all 320,000 compounds or so, about 22,000 (6.9%) were called active. Roughly 27% stayed inconclusive and do not appear here. For the sample, actives were picked, then their nearest neighbours and some compounds at random. Unmarked numbers belong to inactive results. The call rests on the fitted dose curve; in most records, active means well fitted inhibition curve with a large enough effect; inconclusive means small, poorly fitted or top-dose-only effect, or another doubt; inactive means no such curve, though single readings can be large or run the other way.
# Assay: Primary qHTS for delayed death inhibitors of the malarial parasite plastid, 96 hour incubation
# Conditions: P. falciparum luciferase reporter growth; series mostly up to 28.7 µM; activity change, negative = inhibition: at the top concentration
# Outline: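 Readout is luminescence from an integrated firefly luciferase in P. falciparum. Red cells, 2% hematocrit and 0.05% parasitemia final, were cultured with compound through two parasite generations (96 hours) at 37 C, 5% CO2.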
# On the % scale 0 is the no-effect control and ±100 the full control effect; potency means the concentration at half of the fitted maximal effect.
SMILES,"activity change, negative = inhibition",Potency
Cc1cc(C)n(-c2nc(C(F)(F)F)nc3ccccc23)n1,14% [at 5.75 µM],
O=C1NCCn2nc3ccccc3c21,0%,
COc1nc(N(C)C)nc(N2CC(=O)N(CCNS(=O)(=O)c3ccc(C)cc3)C2=N)n1,,2.33 µM (active)
CCOC(=O)C1=C(CN2CCc3ccccc32)NC(=O)NC1c1cccc([N+](=O)[O-])c1 (configuration not stated),,8.28 µM (active)
Cc1ccc2[nH]c3c(=O)n(Cc4ccccn4)cnc3c2c1,-4.35%,
CCOc1cc(/C=N/Nc2cc(C)nc3ccc(C)cc23)ccc1O,-21.3%,
O=C(O)c1cc(S(=O)(=O)N(Cc2ccccc2)c2ccccc2)ccc1Cl,68.6%,
CN(C(=O)CC1C(=O)NCCN1Cc1ccc(F)cc1Cl)C1CCCCC1 (configuration not stated),18%,
COc1ccccc1C(=O)NC(CCSC)C(=O)NNC(=O)c1ccccc1C (configuration not stated),8.05%,
O=C(Cn1cc(C(=O)c2cccs2)c2ccccc21)NCc1cccs1,200%,
CCOc1ccc(OCC(=O)OC(C)C(=O)NC2CCCCC2C)cc1 (configuration not stated),-9.96%,
Cc1c(CC(=O)NCCCCCC(=O)O)c(=O)oc2cc3occ(-c4ccccc4)c3cc12,-27.6%,
O=C(Nc1ccccc1)c1ccc2c(c1)OCCCO2,1.97%,
COc1ccc(C2CC(c3ccccc3)=NN2C(=O)c2ccc(Cl)c([N+](=O)[O-])c2)cc1 (configuration not stated),-9.04%,
O=C(Nc1ccnn1C1CCN(C/C=C/c2ccc(F)cc2)CC1)C1CCCC1,34.7%,
Nc1cc(N2CCCCCC2)c2nonc2c1[N+](=O)[O-],-10.3%,
CCc1cc(=O)oc2c(C)c(OCC(=O)N3CC[C@@]4(O)CCCC[C@H]4C3)ccc12,-25.6%,
O=C(N/N=C/c1ccc2c(c1)OCO2)c1ccc(Cn2cc([N+](=O)[O-])cn2)o1,-6.78%,
COc1cccc(S(=O)(=O)NCc2ccc(C(=O)NCc3ccccn3)cc2)c1,,2.94 µM (active)
Cc1ccc(F)cc1S(=O)(=O)Nc1cccc(C(=O)N2CCCC(C(N)=O)C2)c1 (configuration not stated),-2.9%,
COc1ccc(Nc2ncnc3sc(-c4ccccc4)cc23)c(OC)c1,0%,
CC[N+]1(C)CCCC(OC(=O)C(O)(c2ccccc2)c2ccccc2)C1 (configuration not stated),,8.49 µM (active) and 10.4 µM (active)
O=C(NCCCN1CCCC1=O)c1cccc(S(=O)(=O)NCc2ccccc2)c1,0.384%,
CC(=O)N/C(=C\c1ccc(F)cc1)C(=O)NC(Cc1ccccc1)C(=O)O (configuration not stated),-1.95%,
O=C(CN(Cc1ccc(Br)cc1)S(=O)(=O)c1ccccc1)NCc1ccncc1,16.3%,
Cn1c(O)c(C=NCCN2CCNCC2)c(=O)n(C)c1=O,,9.28 µM (active)
N[C@@H](Cc1ccccc1)C(=O)N1CCOCC1,79.6%,
